In the library only some 12% were active in any assay of this set; here they are far more common.
JMJD2A Tudor inh: inhibitors of human JMJD2A Tudor domain; AlphaScreen JMJD2A-Tudor / H3K4me3 peptide binding; Potency, µM (series often up to 114 µM), for the others: at the top dose activity change, negative = inhibition, usual class: inhibitors; actives 4.4% (n = 390,000); AID 504339; note: % is set by controls: 0 for no effect and ±100 for the full control effect; nearly all actives have a fitted effect of over 50% in size
Sfp PPTase inh: blocks B. subtilis Sfp PPTase activity | Biochemical Sfp PPTase activity, qHTS | AID 1490 | actives 3.5% (n = 310,000) | Potency, µM, for the others: largest response in the series, negative = inhibition, actives largely listed as inhibitors;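 note: the enzyme is Sfp with the accession as filed and its product quenches rhodamine fluorescence; 0% = enzyme reaction without inhibitor and -100% = no enzyme wells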
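Sfp 15 nM + cpd, 15 min RT; start w/ rhodamine-CoA 5 uM, BHQ-2-YbbR 12.5 uM (final); 50 mM Hepes pH 7.6, 10 mM MgCl2, 0.01% NP-40, 0.01% BSA; read 525/598 nm at 0 and 30 min.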
HP1b chromo inh: blocks HP1-beta chromodomain binding to methylated histone tails; AID 540317; AlphaScreen HP1-beta / biotin-H3K9me3 peptide binding; Potency, µM (titrated, usually from 114 µM), without a hit: at the highest dose activity change, negative = inhibition, usual class: inhibitors; actives 0.56% (n = 390,000); note: nearly all actives have a fitted effect of over 70% in size
Target sequence (P83916 whole entry, looked up): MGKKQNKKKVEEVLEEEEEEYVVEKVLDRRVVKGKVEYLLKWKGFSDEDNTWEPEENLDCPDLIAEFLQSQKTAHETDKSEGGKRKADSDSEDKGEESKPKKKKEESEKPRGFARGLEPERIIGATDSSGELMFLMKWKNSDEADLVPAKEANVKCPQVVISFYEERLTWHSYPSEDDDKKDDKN
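AlphaScreen: HP1-beta (50 nM) preformed 30 min with biotin-H3(1-18)K9me3 peptide (50 nM) in PBS pH 7.4, 0.01% Tween-20. Compound added for 30 min at RT, then streptavidin donor/nickel chelate acceptor beads (10 ug/mL) for 30 min.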
G9a block: G9a (human) methyltransferase inhibition; Potency, µM (top dose mostly 102 µM), for inactives: at the highest dose activity, negative = inhibition, hits mostly inhibitors; actives 8.8% (n = 350,000); Q96KQ7; G9a H3K9 monomethylation, AlphaScreen, 2 h; AID 504332; note: % is set by controls: 0 for no effect and ±100 for the full control effect; nearly all actives have a fitted effect of over 75% in size
Target sequence (Q96KQ7 913-1193 limits assumed): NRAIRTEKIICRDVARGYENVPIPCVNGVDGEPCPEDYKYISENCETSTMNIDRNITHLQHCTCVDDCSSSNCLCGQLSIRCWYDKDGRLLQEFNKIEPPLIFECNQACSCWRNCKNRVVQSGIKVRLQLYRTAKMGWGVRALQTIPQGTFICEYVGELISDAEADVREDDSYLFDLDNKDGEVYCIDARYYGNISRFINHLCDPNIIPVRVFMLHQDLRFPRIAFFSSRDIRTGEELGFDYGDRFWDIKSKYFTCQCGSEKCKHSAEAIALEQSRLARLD
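AlphaScreen detection with an anti-monomethyl H3K9 antibody quantified product after a 2 h room-temperature reaction containing 500 nM biotinylated H3K9 peptide, 20 µM SAM and 20 nM enzyme, which had been preincubated 15 min with compound.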
BAZ2B block: inhibitors of human BAZ2B bromodomain; Q9UIF8; AlphaScreen BAZ2B-H3K14Ac peptide displacement; Potency, µM (titrated, usually from 114 µM), for inactives: top-dose activity change, negative = inhibition, most hits filed as inhibitors; actives 4.4% (n = 360,000); note: % is set by controls: 0 for no effect and ±100 for the full control effect; nearly all actives have a fitted effect of over 60% in size
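Inhibition is scored as reduced AlphaScreen emission. The BAZ2B/b-H3(5-23)K14Ac complex (50 nM each) in PBS pH 7.4, 0.01% Tween-20 meets compound (up to 110 uM) for 30 min at RT before bead addition.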
L3MBTL1 inh: L3MBTL1 (human) inhibition. Q9Y468. AID 485360. actives 0.66% (n = 230,000). AlphaScreen L3MBTL1–H3K9me1 peptide binding. Potency, µM (top dose mostly 57.1 µM), inactives show top-dose activity, negative = inhibition, usual class: inhibitors; note: % is set by controls: 0 for no effect and ±100 for the full control effect; nearly all actives have a fitted effect of over 60% in size
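L3MBTL1 (50 nM) pre-complexed 30 min with biotinylated H3(1-15)K9me1 peptide (75 nM), then compounds added for 30 min at room temperature; AlphaScreen streptavidin donor/nickel chelate acceptor beads (10 ug/mL final) read after 30 min dark incubation.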
The depositor's hits bear a star; ? = inconclusive; / = no result given; [ ] = dose if it differs, or a comment. Calls come from the whole dose curve; as a rule, active = well fitted curve in the direction sought with a large enough effect; inconclusive = small, poorly fitted or top-dose-only effect, or another doubt; inactive = no such curve, though single readings can be large; an effect the other way counts as inactive or inconclusive. Potency is the fitted concentration of half-maximal effect.

SMILES	JMJD2A Tudor inh	Sfp PPTase inh	HP1b chromo inh	G9a block	BAZ2B block	L3MBTL1 inh
O=C(NCc1ccccn1)C(F)(F)C(F)(F)C(=O)NCc1ccccn1	-12.9%	-18.5%	51.6%	?	-0.9%	-11.6%
C=CCNCCOc1cccc(Br)c1	-16.4%	7.2%	17.8%	?	7.7%	10.8%
CCOC(=O)C1CCCN(C(=O)c2ccc([N+](=O)[O-])cc2)C1 (stereo unspecified)	-10.7%	2.4%	20.6%	-0.2%[59 µM]	-7.2%	-6.5%
Cc1cccc(OCC(=O)Nc2ccc(S(=O)(=O)Nc3ccccn3)cc2)c1	-17.4%	-1.5%	32.0%	-25.9%	-20.6%	-7.8%
Cc1[nH]c2ccccc2c1N=Nc1ccc(F)cc1	89.1µM*	20.5%	?	39.8µM*	31.6µM*	-1.6%
O=C(Cc1cccs1)N/N=C/c1ccccn1	?	?	31.5%	1.41µM*	-19.0%	17.5%
CC(=O)c1sc(NC(=O)C2CC(=O)N(Cc3ccco3)C2)nc1-c1ccccc1 (stereo unspecified)	?	/	?	50.1µM*	?	-21.0%
CCN1CCN(C(=O)Nc2cc(Cl)ccc2OC)CC1	-5.4%	19.7%	18.7%	50.1µM*	-15.1%	-5.7%
Cc1ccc(Cn2cc(CCC(=O)NC3CCCCC3)c3ccccc32)cc1	-15.8%	/	2.1%	-28.9%[59 µM]	-13.4%	/
CCCCCCCc1nc2nc(C)c(Br)c(=O)n2[nH]1	28.2µM*	24.5%	0.9%	-47.6%	-24.5%	-3.0%
Cc1ccc2nc(N3CCC(C(=O)N4CCN(c5cccc(Cl)c5)CC4)CC3)[nH]c2c1	56.2µM*	/	-0.3%[57 µM]	-36.1%[59 µM]	70.8µM*	/
COCCNC(=S)N/N=C(\C)c1ccccc1O	-9.6%	-3.5%	26.9%	22.3%[59 µM]	10µM*	17.6%
O=c1nc2n(-c3ccccc3F)c3ccccc3cc-2c(=O)[nH]1	-5.6%	/	25.8%	-20.7%[59 µM]	-13.9%	/
COC(=O)c1c(-c2ccc(OC)cc2)sc2ccccc12	/	/	/	-4.6%[0.501 µM]	181.9%	329.7%
CC1CCN(Cc2c(O)ccc3c(=O)c(-c4cccc(Cl)c4)c(C(F)(F)F)oc23)CC1	-10.7%	/	38.5%	-3.7%[59 µM]	1.9%	/
CSc1oc(-c2ccco2)nc1S(=O)(=O)c1ccccc1	-29.6%	-6.9%	16.5%	31.6µM*	-4.7%	-15.9%
CN(CC(=O)Nc1ccc(S(N)(=O)=O)cc1)C1CCCCC1	-4.2%	-7.1%	33.5%	-4.5%	6.6%	/
Nc1c(Br)cc(Br)c2cccnc12	14.4%	/	46.4%	/	/	/
CCOc1ccc(CC(=O)NNC(=O)/C=C/C(=O)O)cc1	-27.1%	?	14.8%	31.6µM*	-29.0%	-0.5%
Cc1nc2cnc(Oc3ccccc3)nc2n(CCC#N)c1=O	/	5.3%	/	3.8%[12.7 µM]	/	/
CCOc1cccc(C(=O)NC(=S)Nc2ccc(Cl)cc2C(=O)O)c1	?	44.7µM*	?	39.8µM*	-7.0%	/
Cc1cnc(SCCc2ccncc2)nc1C	/	11.2µM*	/	8.91µM*	4.0%	-7.9%
CCc1ccccc1NNC(=O)CCc1ccccc1	-7.4%	13.9%	18.5%	28.2µM*	-3.3%	5.8%
Nn1c(Cc2cccc3ccccc23)nnc1SC1CCOC1=O (stereo unspecified)	89.1µM*	5.3%	36.7%	?	-37.1%	/
CSc1oc(-c2cccs2)nc1S(=O)(=O)c1ccccc1	-1.5%[11.4 µM]	89.1µM*	4.5%	/	7.7%	/
SMILES	JMJD2A Tudor inh	Sfp PPTase inh	HP1b chromo inh	G9a block	BAZ2B block	L3MBTL1 inh
COc1ccc(Br)cc1C1Nc2cccc3cccc(c23)N1	?	-15.8%	-17.4%	-6.4%[0.501 µM]	44.7µM*	8.6%[2.29 µM]
CCOC(=O)c1cc(NC(=O)c2cc(C)on2)cc(C(=O)OCC)c1	-2.9%	4.5%	32.2%	-0.2%[12.7 µM]	10.0%	/
COC(=O)C1=COC(OC2OC(CO)C(O)C(O)C2O)C2C1C=CC2(O)CO (stereo unspecified)	35.5µM*	13.7%	20µM*	0.6%[12.7 µM]	28.2µM*	/
CCO/C=N/Nc1nc(C(F)(F)F)nc2c1cnn2Cc1ccccc1	?	24.7%	-2.3%	-7.0%[2.33 µM]	-11.9%	/
CN1C(=O)C(N=Nc2ccccc2C(=O)O)N(C)C1=S (stereo unspecified)	-7.5%[11.4 µM]	-9.8%	-36.5%	1.78µM*	?	7.7%
COc1ccc(C2SCCN2C(=S)Nc2cccc(C(F)(F)F)c2)cc1 (stereo unspecified)	-7.4%	6.3%	35.0%	?	-2.6%	4.8%
c1ncc(CC2CCNCC2)[nH]1	/	1.8%	/	7.1%[59 µM]	/	/
COC1C=CO[C@@]2(C)Oc3c(C)c(O)c4c(O)c(c(C=NN5CCN(C)CC5)c(O)c4c3C2=O)NC(=O)/C(C)=C\C=CC(C)C(O)[C@@H](C)C(O)C(C)[C@H](OC(C)=O)C1C (stereo partly specified)	/	-21.6%	/	?	/	/
Cc1ccc(-n2ncc(C(=O)NC3CCCCC3)c2C2CCN(C(=O)OC(C)(C)C)CC2)cc1	-21.4%	/	43.8%	-3.3%[59 µM]	15.4%[57.1 µM]	/
O=C(CCNC(=O)c1ccc([N+](=O)[O-])cc1)Nc1cccc(S(=O)(=O)N2CCOCC2)c1	-2.4%	/	31.8%	?	0.5%	2.2%
CCCCc1nc2c(c3c1C[C@H](C)OC3)CN(C(=O)Cc1cccc(OC)c1)CC2	/	-9.8%	/	/	/	/
Cc1ccc(-n2c3c(cc(-c4nc(-c5ccc(Cl)cc5)cs4)c2=O)C(=O)CC(C)(C)C3)cc1C	14.7%	/	46.9%	15.8µM*	-0.7%	/
Cc1cc(/C=C2/NC(=O)NC2=O)c(C)n1-c1sc2c(c1C#N)CCCC2	?	?	-15.5%	-30.4%[12.7 µM]	?	/
C=CCN(CC=C)CC(=O)Nc1ccc(S(N)(=O)=O)cc1	-11.8%	11.8%	22.5%	0.708µM*	7.8%	4.6%
O=C(Cn1nnc(-c2ccc(F)cc2)n1)OCC(=O)c1ccccc1	-8.5%	79.4µM*	37.7%	?	-12.6%	46.1%
CCCCN(CCCNC(=O)C1CCN(S(=O)(=O)N2CCOCC2)CC1)c1ccccc1	?	-5.9%	-9.0%	39.8µM*	-34.3%	-1.4%
Cc1cc(C(=O)CSc2nnnn2C)c(C)n1C1CC1	-6.5%	3.2%	10.8%	0.3%[59 µM]	?	/
CC(=O)c1ccccc1NC(=O)COC(=O)c1ccccc1NC(=O)c1ccccc1	-7.8%	28.2µM*	43.2%	5.7%[59 µM]	-4.2%	8.5%
COCCn1c(-c2ccc(NC(C)=O)cc2)nc2c1c(=O)[nH]c(=O)n2CC(C)C	-11.4%	1.8%	-19.5%	39.7%	3.5%	/

Source: PubChem BioAssay (National Center for Advancing Translational Sciences (NCATS))
